Pf growth 96h – inhibits malaria parasite growth, 96 h. P. falciparum luciferase reporter growth, 96 h. Potency, µM (highest dose often 28.7 µM), without a hit: at the top dose activity change, negative = inhibition, most hits filed as inhibitors. 320,000 tested, 6.9% active. AID 504834; active means well fitted inhibition curve with a large enough effect; inconclusive means small, poorly fitted or top-dose-only effect, or another doubt; inactive means no such curve, though single readings can be large or run the other way; further: on the % scale 0 is the no-effect control and ±100 the full control effect
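P. falciparum expressing integrated firefly luciferase, in erythrocytes at 2% hematocrit, 0.05% parasitemia, incubated with compounds 96 h at 37 C, 5% CO2. Growth inhibition read as loss of luminescence; two-generation exposure targets delayed-death apicoplast inhibitors.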
RE007 growth inh – less growth of the S. pombe RE007 Vpr strain | S. pombe RE007 Vpr strain, BacTiter-Glo ATP luminescence, 24 h | Potency, µM (highest dose often 92.2 µM), for the others: top-dose activity change, negative = less growth, most hits filed as inhibitors | 360,000 tested, 0.21% active; active means well fitted falling curve with a large enough effect; inconclusive means small, poorly fitted or top-dose-only effect; inactive means no such curve, though single readings can be large or run the other way; further: on the % scale 0 is the no-effect control and ±100 the full control effect; nearly all actives have a fitted effect of over 50% in size
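Fission yeast strain RE007, carrying one chromosomally integrated HIV-1 vpr copy, was seeded at OD 0.01 in PMG+AL medium with 23 nL pinned compound. After 24 h at 30 °C and 99% humidity, viability was read by BacTiter-Glo luminescence.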
Pf growth 48h – P. falciparum growth inhibition at 48 hours (one generation); 310,000 tested, 5.9% active; Potency, µM (doses to about 28.7 µM), without a hit: at the highest dose activity change, negative = inhibition, usual class: inhibitors; P. falciparum luciferase growth in erythrocytes, 48 h; active means well fitted inhibition curve with a large enough effect; inconclusive means small, poorly fitted or top-dose-only effect, or another doubt; inactive means no such curve, though single readings can be large or run the other way; further: on the % scale 0 is the no-effect control and ±100 the full control effect
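Luciferase-expressing P. falciparum in infected erythrocytes (2% hematocrit, 0.1% parasitemia final) in RPMI 1640/0.5% Albumax were exposed to compound for 48 hours at 37 C, 5% CO2; growth read as luminescence.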
NS1 function inh – influenza NS1 inhibition. Potency, µM (doses to about 46.1 µM), for inactives: at the top dose activity, positive = more growth. 270,000 tested, 0.4% active. AID 2326; further: actives are rising curves; nearly all actives have a fitted effect of over 50% in size
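S. cerevisiae expressing influenza A NS1, grown in glucose, washed, then diluted 1:100 into pH 6.0 -URA galactose medium with 23 nl compound. Growth recovery read as OD600; NS1-free strain serves as control.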
SARS PLP yeast – inhibitors of SARS-CoV papain-like protease in yeast. S. cerevisiae expressing SARS-CoV PLpro, growth rescue. AID 485353. 330,000 tested, 0.19% active. Potency, µM (top dose mostly 32.9 µM), without a hit: at the highest dose activity, positive = growth rescue, actives largely listed as activators; further: 0% is about no effect; nearly all actives have a fitted effect of over 55% in size
Starred values were filed as active, the others as inactive; ? = inconclusive; nt = no result given; [ ] = another dose, or the depositor's remark. Hits are enriched below; roughly 9.5% of the tested compounds scored in any of these assays. Unless noted, the call rests on the fitted dose curve. Potency means the concentration at half of the fitted maximal effect.

SMILES	Pf growth 96h	RE007 growth inh	Pf growth 48h	NS1 function inh	SARS PLP yeast
COC(=O)c1cc(C(=O)c2ccc(Cl)cc2Cl)cn1C	5.22µM*	-5.3%	4.65µM*	-16.6%	-9.1%
COCCNC(=S)NN=C1CCCCCC1	3.4%	7.6%	?	3.5%	1.6%
COc1ccc(-c2nsc(SCC(=O)Nc3cc(C)on3)n2)cc1	?	-14.5%	5.86µM*	-4.8%	1.0%
O=[N+]([O-])c1ccc(CSCc2ccc(Cl)cc2)cc1	nt	nt	nt	-9.0%	nt
CC(COc1ccc(/C=C/c2ccccc2)cc1)[N+](C)(C)C (stereo unspecified)	0.928µM*	-12.5%[18.4 µM]	1.31µM*	-33.3%	nt
Cc1ccc(S(=O)(=O)N(C)C)cc1-n1c(SCC(=O)Nc2ccc(F)cc2Cl)nc2ccccc2c1=O	?	-2.8%	13.1µM*	?	18.6%
COc1ccc(CCN2CCCC(CN(C)Cc3cc(Cl)c(O)c(OC)c3)C2)cc1 (stereo unspecified)	105.7%	-9.6%	2.33µM*	10.0%	-9.2%
CCOc1cc(-c2cc(-c3ccc(N)cc3)nc(N)c2C#N)ccc1O	85.7%	20.2%	11.7µM*	-32.0%	-9.5%
O=C(O)c1cccc(S(=O)(=O)Nc2cccc(S(=O)(=O)Nc3ccc(Br)cc3)c2)c1	0.7%	0.1%	1.5%	nt	1.4%
Nn1c(SCC(=O)Nc2ccc(S(N)(=O)=O)cc2)nnc1-c1ccco1	13.1µM*	3.6%	-19.5%	-6.3%	-7.2%
Cc1ccccc1CCN1CCCC(CN(C)C(=O)c2ccc3ncccc3c2)C1 (stereo unspecified)	?	-5.6%	?	-4.2%	-0.6%
Cc1ccc(OCCn2c(=S)[nH]c3c(N)ncnc32)cc1	252.2%	7.8%	-19.8%	-3.1%	3.1%
CCc1ccc(C)[n+](CC(=O)c2cccs2)c1	-10.7%	-10.2%	5.1%	-1.6%	0.6%
O=C(OCC(=O)N1CCc2ccccc21)[C@@H]1CC(O)CN1S(=O)(=O)c1ccc(Cl)cc1 (stereo partly specified)	nt	-1.7%	nt	nt	1.8%
CCCCN(CC)CCCNC(=O)c1cc2cc3ccc(OC)cc3nc2o1	3.7µM*	7.9%	?	-9.7%	-3.1%
Cn1cccc1-c1cc(C(=O)N/N=C/C=C/c2ccccc2)[nH]n1	?	5.6%	?	nt	-0.5%
CC1=C(C(=O)Nc2ccccc2)C(c2ccc(C)o2)n2c(s/c(=C/c3ccccc3)c2=O)=N1 (stereo unspecified)	?	8.2%	nt	12.8%	3.4%
O=C(CN1CCN(S(=O)(=O)c2ccc(Br)cc2)CC1)Nc1ccc(F)cc1	18.9%	29.3%	4.15µM*	-3.1%	-7.0%
COc1ccc2sc(NC(=O)NC(=O)c3c(Cl)cccc3Cl)nc2c1	8.28µM*	-11.5%	10.4µM*	1.7%	-0.3%
Cc1cc([N+](=O)[O-])ccc1NC(=O)CN1C2CCC1CC(NC(=O)NC13CC4CC(CC(C4)C1)C3)C2 (stereo unspecified)	22.8%	-4.6%	10.4µM*	-2.4%	0.4%
N#CCN(CC#N)C(=O)C1c2ccccc2Oc2ccccc21	2.94µM*	3.7%	-5.1%	7.4%	-3.4%
NC(N)=NC[C@H](N)C(=O)O	nt	nt	nt	-2.8%	nt
O=C(N[C@@H](Cc1ccccc1)C(=O)OCC(=O)N1CCOCC1)c1cccs1	27.9%	7.9%	41.5%	nt	3.0%
CN(C)S(=O)(=O)c1ccc(C(=O)NCC[N+]2(C)CCCCCC2)o1	9.28µM*	-2.7%	?	23.5%	-0.9%
COC(=O)c1cc(S(=O)(=O)NCCN2CCOCC2)cn1C	?	6.2%	-9.3%	-9.7%	2.2%
SMILES	Pf growth 96h	RE007 growth inh	Pf growth 48h	NS1 function inh	SARS PLP yeast
Clc1ccc2c(N/N=C/c3cccc(Br)c3)ccnc2c1	0.329µM*	-9.0%	0.586µM*	-35.5%	-30.9%
CC(C)N1CN(c2ccccc2)C(=S)N(c2ccccc2)C1	-0.7%	-7.2%	18.5%	4.7%	0.3%
CCOc1ccc(NC(=O)N2CCC(c3nc4ccccc4[nH]3)CC2)cc1	?	-2.6%	23.2%	nt	3.1%
COc1cc(Cn2c(-c3ccc(O)c(OC)c3)nc3ccccc32)ccc1O	13.1µM*	0.0%	2.94µM*	-10.3%	2.3%
CC(C)OCCCNc1ncc2c(n1)CC(c1ccc(N(C)C)cc1)CC2=O (stereo unspecified)	-2.0%[5.75 µM]	22.6%	8.6%	?	5.6%
O=C(NCC1CCCO1)C(c1ccc(F)cc1)N(Cc1ccc(F)cc1)C(=O)Cn1nnc(-c2cccs2)n1 (stereo unspecified)	?	5.0%	?	-1.5%	-2.8%
C[C@@H]1CCCCO[C@H](CN(C)C(=O)C2CCCCC2)[C@@H](C)CN([C@H](C)CO)C(=O)c2cc(N(C)C)ccc2O1	nt	28.1%	nt	nt	nt
O=C(O)c1ccc2[nH]cc(CCCCN3CC=C(c4ccccc4)CC3)c2c1	-6.0%	nt	-6.1%	nt	nt
Oc1cccc(/C=N/N(Cc2ccccc2)c2ccccc2)c1	?	?	6.57µM*	nt	-0.3%
CC1=NOC(=O)/C1=C\c1ccc(-c2cccc(Cl)c2)o1	81.1%	?	43.5%	-27.8%	-9.8%
CCOC(=O)C(C)Sc1nc(N2CCOCC2)c2c(c1C#N)CC(C)(C)OC2 (stereo unspecified)	nt	5.8%	nt	nt	nt
COC(=O)c1c(-c2ccc(F)cc2)noc1N	4.65µM*	-3.5%	24.7%	-0.8%	-6.1%
CCOc1ccc2cc(C3CC(c4ccco4)=NN3S(=O)(=O)c3ccccc3)c(Cl)nc2c1 (stereo unspecified)	13.1µM*	12.3%	14.7µM*	?	16.6%
O=C(COC(=O)c1ccc[nH]c1=O)NCC12CC3CC(CC(C3)C1)C2	4.4%	-2.7%	33.1%	nt	0.4%
COc1ccc(NC(=O)CN(C)C(=O)c2cn(-c3ccccc3)nc2-c2cccnc2)cc1	?	-21.5%	8.28µM*	nt	nt
NS(=O)(=O)c1ccc(CCNC(=O)COC(=O)Cc2c(F)cccc2Cl)cc1	1.7%	-11.8%	-0.2%	4.5%	2.7%
O=C(Nc1ccc2[nH]c3c(c2c1)CCCC3)c1ccco1	?	?	3.7µM*	-35.6%	0.8%
O=C(c1ccc(COc2ccc(Cl)cc2Cl)o1)N1CCCC1	13.7%	27.6%	16.9%	-74.7%	-11.8%
N#C/C(=C\c1ccc(OCCN2CCOCC2)cc1)C(=O)Nc1ccc(S(N)(=O)=O)cc1	6.57µM*	-14.5%	2.7%	0.5%	0.4%
COc1cccc(CNC(=O)C2Cc3cc(S(=O)(=O)N4CCCC4)ccc3N2C(C)=O)c1OC (stereo unspecified)	14.7µM*	-2.9%	-9.2%	-5.3%	4.0%
O=C(Cn1ncc2c3ccccc3n(Cc3ccc(F)cc3)c2c1=O)N1CCC2(CC1)OCCO2	?	-4.1%	11.7µM*	-0.5%	2.1%
CN1CCN(C2CCCCC2NS(=O)(=O)c2ccccc2)CC1 (stereo unspecified)	?	-5.4%	2.0%	-2.1%	-3.6%
Cc1ccc(CN2C(=O)C(C)Nc3ncnc(N4CCOCC4)c32)cc1 (stereo unspecified)	11.7µM*	2.3%	10.4µM*	nt	2.9%
CC1=CC(C)(C)N(S(=O)(=O)c2ccc(F)cc2)c2ccc(C)cc21	14.7µM*	9.0%	nt	4.1%	0.4%[6.58 µM]
O=c1[nH]c(SCCc2ccccc2)nc2c1CCC2	nt	4.2%	nt	nt	nt

High-throughput results deposited in PubChem BioAssay by National Center for Advancing Translational Sciences (NCATS).
